TexasRed fluor = alters Texas Red total fluorescence, flagging assay interference. TRb/SRC2 Texas Red total fluorescence interference. Potency, µM (top dose mostly 106 µM), inactives show top-dose fluorescence change, negative = quenching. 280,000 tested, 0.29% active. AID 1479; active = well fitted curve in either direction with a large enough effect; inconclusive = small, poorly fitted or top-dose-only effect
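Human TRb ligand-binding domain at 0.6 uM with 20 nM Texas Red SRC2 peptide in Tris buffer containing 1 uM T3 and 5% DMSO, incubated with compound 5 h at ambient temperature. Total fluorescence (555/632 nm) calculated as parallel + 2 × perpendicular.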
TRb SRC2 PPI = inhibitors of human thyroid hormone receptor beta-SRC2 interaction; TRbeta-SRC2 peptide binding, fluorescence polarization; receptor liganded with 1 µM T3; P10828; 280,000 tested, 0.065% active; Potency, µM (series often up to 106 µM), inactives show at the top dose activity change, negative = inhibition, most hits filed as inhibitors; AID 1469;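 note: plate controls were bound peptide for no effect and peptide without receptor for full effect; nearly all actives have a fitted effect of over 50% in size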
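Read-out is fluorescence polarization (555 nm excitation, 632 nm emission) of a Texas Red SRC2 coactivator peptide; loss of signal reflects blocked binding to human TRb ligand-binding domain in the presence of 1 uM T3.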
RECQ1 inh = inhibitors of human RECQ1 DNA helicase | 240,000 tested, 0.54% active | RECQ1 DNA unwinding, red fluorescence kinetic read | P46063 | Potency, µM (highest dose often 57.3 µM), for inactives: at the top dose activity, negative = inhibition, usual class: inhibitors;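 note: plate controls were vehicle for no effect and no enzyme for full effect; nearly all actives have a fitted effect of over 30% in size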
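RECQ1T1 50 nM; forked duplex (20 bp + 30-nt ss tails) 200 nM, ATP 2 mM final; pH 8.0, 2 mM MgCl2, 2.5 ug/ml poly(dI-dC); 15 min compound preincubation; discontinuous kinetic read over 2 h at RT.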
BLM helicase inh = blocks DNA unwinding by human BLM helicase; P54132; 350,000 tested, 0.2% active; Potency, µM (top dose mostly 56.1 µM), inactives show at the top dose activity change, negative = inhibition, actives largely listed as inhibitors; recombinant BLM DNA unwinding, fluorescence dequenching;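 note: plate controls were vehicle for no effect and no enzyme for full effect; nearly all actives have a fitted effect of over 35% in size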
Active calls of the source: *; i = inactive; ? = inconclusive; . = no result given; ! = not active in a repeat; [ ] = another dose, or the depositor's remark. A selection: hits, their analogues and other compounds. The true share with any hit is near 0.64%. Unless noted, calls come from the whole dose curve; as a rule, active = well fitted curve in the direction sought with a large enough effect; inconclusive = small, poorly fitted or top-dose-only effect, or another doubt; inactive = no such curve, though single readings can be large; an effect the other way counts as inactive or inconclusive. Unless noted, % is set by controls: 0 for no effect and ±100 for the full control effect; potency is the fitted concentration of half-maximal effect.

SMILES	TexasRed fluor	TRb SRC2 PPI	RECQ1 inh	BLM helicase inh
O=C(O[C@@H]1OC2COC(=O)c3cc(O)c(O)c(O)c3-c3c(cc(O)c(O)c3O)C(=O)O[C@@H]([C@H]1O)[C@@H]2O)c1cc(O)c(O)c(O)c1	-1%	3%	-29%	5.6µM*
Cc1c(Cl)cnn1CC(=O)NC1C(=O)N2C(C(=O)O)=C(CSc3nnnn3C)CSC12 (centres undefined)	-1%	7%	i	0%
Cc1cccc(NC(=O)Cn2c(=O)n(Cc3ccccc3)c(=O)c3sc4ccccc4c32)c1	25µM*[quencher]	-28%[53 µM]	.	-2%
CC(C)(C)[C@H]1C=C(C(=O)Nc2ccccc2)O[C@@H](OCc2ccc(CO)cc2)C1	-2%	-1%	28µM*	-11%
CN1CCN(C(=O)Cn2c(-c3cccs3)cc3cc(Cl)ccc32)CC1	112µM*[quencher]	-28%	.	2%
Cn1cnc2c(=O)oc3ccc(S(=O)(=O)Nc4ccc(F)cc4)cc3c21	-1%	-4%	.	0%
COc1ccc(CCNC(=O)c2csc3c2CCCCC3)c(OC)c1	20µM*[quencher]	-7%	.	-2%
CCCCCCCCC#CCC#CCC#CCCCC(=O)O	-3%	9%	20µM*!	5%
Cc1c(Cl)cccc1NC(=O)C1CCCN(c2nnc(-n3c(C)ccc3C)s2)C1 (centres undefined)	-2%	-2%	.	0%
COCCCNC(=O)C1CCN(C(=O)c2cnn(-c3ccccc3)c2-n2cccc2)CC1	1%	3%	.	0%
COc1ccc(NC(=O)C2CCN(C3=NS(=O)(=O)C(c4ccc(C)c(C)c4)=C3C)CC2)c(OC)c1	224µM*[quencher]	?	.	-2%
Cc1c(-c2ccccc2)c(=O)oc2cc(O)ccc12	.	.	.	-1%
c1ccc(Nc2c3c(nc4ccccc24)CCC3)cc1	-3%	5%	-2%	-5%
Cc1ccc2c(CC(=O)N(Cc3ccc(Cl)cc3)Cc3ccco3)coc2c1	1.1µM*[quencher]	-17%[53 µM]	.	-7%
CC/C=C\CCOC(=O)c1ccccc1O	-2%[201 µM]	-3%[201 µM]	.	.
Cc1ccc2c(c1)-c1ncc(C(=O)c3ccccc3O)cc1CO2	4%	6%	.	-9%
O=C(NCCc1ccccc1)c1nnc(Cc2cccc(F)c2)o1	0.0056µM*[quencher]	-23%	.	-6%
COc1cc(/C=N\NC(=O)c2ccc(-c3ccccc3)cc2)ccc1OCC(N)=O	.	.	.	-1%
Nc1nc(-c2c[nH]c3ccccc23)cs1	35µM*[fluorescent]	17%	i	-18%
CCCCCCCCCCCCO	-3%[201 µM]	4%[201 µM]	.	.
Cc1ccc2c(c1Br)C(O)(CC(=O)c1ccc(F)cc1)C(=O)N2 (centres undefined)	-3%	6%	.	-8%
CN1\C(=C/C=C/C=C/C=[N+](C)C)C(C)(C)c2ccccc21	50µM*[fluorescent]	?	25µM*	28µM*
O=c1cc(-c2ccc(O)c(O)c2)oc2cc(OC3OC(CO)C(O)C(O)C3O)cc(O)c12 (centres undefined)	-9%	-2%	20µM*	-16%
C[S+](C)CC[C@H](N)C(=O)O	.	.	.	3%
C=CCN(C(C(=O)OC)C(C)C)S(=O)(=O)CCl (centres undefined)	-2%	7%	-3%	-2%
SMILES	TexasRed fluor	TRb SRC2 PPI	RECQ1 inh	BLM helicase inh
Cc1ccc(-c2cc3nccc(-c4cc([N+](=O)[O-])ccc4O)n3n2)cc1	45µM*[quencher]	-6%	.	-2%
COC(=O)c1ccc(NC(=O)C(=O)NCCc2csc(-c3ccc(F)cc3)n2)cc1	0.0004µM*[quencher]	-10%	.	-1%
CCSc1nnc(NC(=O)CSc2sc3c(O)cc(=O)[nH]c3c2C#N)s1	.	.	.	-22%
Cc1cc(C)n(Cc2ccc(C(=O)O)cc2)n1	-2%	-1%	-7%	-2%
O=c1c(O)c(-c2ccccc2)oc2cc(O)cc(O)c12	-2%	2%	-17%	-3%
COC(=O)c1ccc(NC(=O)Cn2c(=O)oc3ccccc32)cc1	-7%	5%	.	-4%
CCCCCCCCCCCCCCCC(=O)OC[C@@H](COP(=O)([O-])OCC[N+](C)(C)C)OC(=O)CCCCCCCCCCCCCCC	0%	1%	9%	-5%
O=C(Cn1ccc(C(F)(F)F)n1)Nc1cccc(S(=O)(=O)N2CCCCC2)c1	-1%	3%	i	-5%
CCn1cc2nc(SCC(=O)Nc3ccc(OC)c(Cl)c3)n(Cc3ccc(OC)cc3)c(=O)c2n1	3.5µM*[quencher]	?	.	-2%
Cc1ccc(NC(=O)Cc2ccccc2Cl)cc1S(=O)(=O)N(C)C	0.1µM*[quencher]	-24%[53 µM]	-14%	-9%
CCOc1ccccc1NC(=O)Cc1coc2c(C)c(C)ccc12	35µM*[quencher]	-12%[53 µM]	.	-3%
CN(CC(=O)Nc1ccc(F)cc1F)S(=O)(=O)c1ccc(C(=O)N2CCOCC2)s1	-1%	-5%	.	1%
C/C=C\C1=C(CO)C(=O)[C@@H]2OC2C1=O (some centres undefined)	?	-12%[11.2 µM]	3.5µM*	-5%[12.4 µM]
Clc1ccc([C@H](Cn2ccnc2)OCc2c(Cl)cccc2Cl)c(Cl)c1	-1%[53 µM]	6%[53 µM]	i	0%[21.4 µM]
O=C(C[n+]1ccc(C(=O)N/N=C/c2ccc(OCc3ccccc3)cc2)cc1)c1ccccc1	0%	-22%	-12%	35µM*
CC1(C)CC(OC(=O)CCCCCCCCC(=O)OC2CC(C)(C)NC(C)(C)C2)CC(C)(C)N1	-1%[201 µM]	-2%[201 µM]	.	.
Cc1cc(NC(=O)CSc2cc(Cl)ccc2Cl)n(-c2ccccc2)n1	32µM*[quencher]	-23%[53 µM]	-9%	0%
COc1ccc(N=C2NC(=O)/C(=C/c3ccco3)S2)cc1	-3%	-3%	-9%	-19%
CCN(CC)c1ccc(N=Cc2cc(Br)ccc2O)cc1	11%	50µM*	-1%	-10%
COc1ccccc1NC(=O)Cn1c(O)c(N=NC(=O)c2ccccc2O)c2ccccc21	-11%	15%	i	18µM*
CN(C)C(=O)c1cn(CCC#N)nc1-c1ccc2ccccc2c1	.	.	.	2%
COc1ccc(-c2cn3c(n2)sc2cc(C(=O)Nc4cccc(OC)c4)ccc23)cc1	-17%	-3%	.	1%
CCOC(=O)c1c(C)oc2nc(C)nc(N3CCN(c4ccc(C)cc4C)CC3)c12	447µM*[quencher]	-11%	.	-15%
O=c1[nH]c2ccc(NCc3ccc(-c4ccc(Cl)cc4)o3)cc2[nH]1	100µM*[quencher]	?	.	-3%
O=c1c(O)cccc2cc(O)c(O)c(O)c12	?	4%	2.5µM*	13µM*
SMILES	TexasRed fluor	TRb SRC2 PPI	RECQ1 inh	BLM helicase inh
COc1cccc2c(SCC(=O)N/N=C/c3ccc(O)c(O)c3)cc(C)nc12	-5%	0%	25µM*	?
CC(N)(Cc1ccc(O)c(O)c1)C(=O)O (centres undefined)	2%	0%	3.2µM*	?
Cc1cccc(C(=O)O/N=C(\N)c2cccc([N+](=O)[O-])c2)c1	-2%	-2%	14%	-2%
O=C(NCc1ccccc1)C1CCN(C(=O)c2cnn(-c3ccccc3)c2-n2cccc2)CC1	32µM*[quencher]	-9%	.	-6%
Cc1ccc(/C=N/N2C(=S)SC(C)(C)C2N(O)C(=O)Nc2ccc([N+](=O)[O-])cc2)cc1 (centres undefined)	0%	-10%	32µM*	-8%
O=c1c(O)c(-c2cc(O)c(O)c(O)c2)oc2cc(O)cc(O)c12	-26%	19%	0.89µM*	.
CCOC(=O)c1sc(Nc2nc3cc4c(cc3s2)OCO4)cc1C	0.32µM*[quencher]	2%	-15%	-18%
COc1ccc(Nc2ccc(Nc3ccc(OC)cc3)nn2)cc1	-4%	2%	-9%	1%
Cc1nn2c(=O)cc(COC(=O)c3ccccc3NC(=O)c3cccs3)nc2s1	1%	2%	.	0%
